In PubChem BioAssay AID485360 (National Center for Advancing Translational Sciences (NCATS), 2010):
In all, about 230,000 compounds went through this assay and about 1,500 (0.65%) were called active. Not shown: some 3% with an inconclusive outcome. Calls follow the shape of the dose curve; as a rule, active = well fitted inhibition curve with a large enough effect; inconclusive = small, poorly fitted or top-dose-only effect; inactive = no such curve, though single readings can be large or run the other way. For the sample, actives were picked, then their nearest neighbours and some compounds at random.

Molecular target: Lethal(3)malignant brain tumor-like protein 1 (Homo sapiens) (UniProt Q9Y468)
Sequence (Q9Y468 whole entry, looked up): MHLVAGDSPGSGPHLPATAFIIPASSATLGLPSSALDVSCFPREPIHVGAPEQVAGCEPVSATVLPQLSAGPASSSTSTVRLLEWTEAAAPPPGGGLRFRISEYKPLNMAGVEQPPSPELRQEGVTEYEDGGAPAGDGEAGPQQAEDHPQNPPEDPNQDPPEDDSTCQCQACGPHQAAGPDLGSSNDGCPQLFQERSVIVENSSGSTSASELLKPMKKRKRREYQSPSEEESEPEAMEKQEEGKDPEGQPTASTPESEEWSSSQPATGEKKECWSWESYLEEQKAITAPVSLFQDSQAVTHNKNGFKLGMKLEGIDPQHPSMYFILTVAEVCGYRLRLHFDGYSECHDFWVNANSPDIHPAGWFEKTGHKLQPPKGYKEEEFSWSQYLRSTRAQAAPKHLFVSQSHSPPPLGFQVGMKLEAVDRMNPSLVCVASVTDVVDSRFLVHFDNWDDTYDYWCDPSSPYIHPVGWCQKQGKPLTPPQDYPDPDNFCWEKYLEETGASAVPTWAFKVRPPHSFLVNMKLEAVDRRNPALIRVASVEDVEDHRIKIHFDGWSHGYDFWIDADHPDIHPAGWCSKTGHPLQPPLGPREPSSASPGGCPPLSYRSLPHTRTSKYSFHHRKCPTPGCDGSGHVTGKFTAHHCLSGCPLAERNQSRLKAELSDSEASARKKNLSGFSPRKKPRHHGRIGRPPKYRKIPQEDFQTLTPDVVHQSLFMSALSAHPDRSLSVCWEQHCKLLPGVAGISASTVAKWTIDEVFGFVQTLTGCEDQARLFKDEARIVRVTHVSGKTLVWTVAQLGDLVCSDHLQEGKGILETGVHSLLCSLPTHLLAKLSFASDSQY
Experiment: qHTS Assay for the Inhibitors of L3MBTL1; also: nearly all actives have a fitted effect of over 60% in size
Conditions: AlphaScreen L3MBTL1–H3K9me1 peptide binding; series mostly up to 57.1 µM; activity, negative = inhibition: at the top concentration
Source text: The histone code is comprised of many post-translational modifications that occur mainly in histone tail peptides. The identity and location of these marks are read by a variety of histone binding proteins that are emerging as important regulators of cellular differentiation and development and are increasingly being implicated in numerous disease states. Small molecule probes that disrupt the interaction between histone binding proteins and chromatin would enable a systematic chemical biology study of proteins that read the histone code and could potentially reveal new targets for drug discovery. However, no such small molecules are known. This dearth of quality molecular probes can largely be attributed to the novelty of the target class and the lack of screening assays. This proposal details the development of the first high-throughput screening assay for the discovery of inhibitors of methyl-lysine binding proteins and how it can be be used to initiate a full-scale discovery effort for antagonists of histone binding proteins. Specifically, this work focuses on an AlphaScreen(tm)-based HTS assay for Malignant Brain Tumor (MBT) domain-containing proteins, which bind to the lower methylation states of lysine residues present in histone tail peptides.
To each well, 2 uL of L3MBTL1 protein (final 50 nM) and 1 uL biotinylated histone peptide monomethylated at Lys9 [b-AHA-H3(1-15)K9me1] (final 75 nM) was added using a nanoliter dispenser. Formation of a protein-peptide complex proceeded at room temperature for 30 min. A Kalypsys pin-tool was employed to transfer 23 nL of library compound solution in DMSO to each well. Cefsulodin, found in a pilot screen of the LOPAC library to be a weak inhibitor of L3MBTL1 binding, was used as an intraplate control with a 16-point titration in duplicate. Following a 30 min incubation of the protein-peptide complex with compounds at room temperature, a mixture of 40 ug/mL each streptavidin-coated donor and nickel chelate acceptor AlphaScreen beads (final 10 ug/mL) was added in a 1 uL dispense for a final volume of 4 uL. Plates were incubated, protected from the light for 30 min at room temperature. Microplates were then be read on an EnVision multilabel plate reader using the 1,536 plate HTS AlphaScreen aperture (excitation time 80 ms, measurement time 240 ms).
% is scaled to controls: 0 for no effect and ±100 for the full control effect; potency is read from the fitted curve at half-maximal effect.

Compound	activity, negative = inhibition	Potency
CCN(CC)C(=O)Oc1ccc(NC(=O)N2CCOCC2)cc1	-2.49% (inactive)	
CCN(CC)c1ccc([N+](=O)[O-])c2cccnc12		10 µM (active)
Cc1c(C(=O)O)cccc1-n1c(C)cc(/C=C2\C(=O)NC(=O)N(c3ccc4c(c3)OCO4)C2=O)c1C		14.1 µM (active)
O=C(c1ccccc1[N+](=O)[O-])N1CCC2(CC1)OCCO2	4.07% (inactive)	
O=C(NC(=S)N1C[C@H]2C[C@H](C1)c1cccc(=O)n1C2)c1ccc(F)cc1	4.52% (inactive)	
Cc1ccc(-n2c(C)cc(/C=C3\C(=O)NC(=O)N(C)C3=O)c2C)cc1C	-20.4% (inactive)	
Cc1nc2ccccc2c(=O)n1-c1ccc(Cl)cc1Cl	4.09% (inactive)	
Cc1c(Oc2cc(NN3CCCCC3)c([N+](=O)[O-])cc2[N+](=O)[O-])cccc1[N+](=O)[O-]	33% (inactive)	
Cn1cc(C(=O)OCC(=O)N2CCCC2)c2ccccc21	6.7% (inactive)	
COCCNC(=O)CN1C2CCC1CC(O)(c1cccnc1)C2 (stereo not given)	-0.317% (inactive)	
COC(=O)C1=C(c2ccc3ccccc3c2)C[C@@H]2CC[C@H]1N2C(=O)NCCO	11.1% (inactive)	
O=c1[nH]c(O)c(C=Nc2cc(F)cc(F)c2)c(=O)[nH]1	2.62% (inactive)	
C[C@]12CCC3C(CC[C@H]4C[C@@H](O)CC[C@]34C)C1C[C@@H](O)[C@H]2O (stereo not given in full)	2.44% (inactive)	
Oc1ccc2c3c1OC1[C@H](O)CC[C@@]4(O)[C@@H](C2)N(CC2CC2)CC[C@]314 (stereo not given in full)		inactive
COC(=O)C1=C(c2ccc(Cl)c(C(F)(F)F)c2)C[C@@H]2CC[C@H]1N2C(=O)NC1CC1	0.885% (inactive)	
COC(=O)[C@@H]1C(OC(=O)c2ccccc2)CC2CCC1N2C (stereo not given in full)	-1.9% (inactive)	
Cc1cccc(N2C(=O)NC(=O)/C(=C\c3cnn(-c4ccccc4)c3)C2=O)c1	-3.83% (inactive)	
Cc1ccccc1N1C(=O)NC(=O)/C(=C\c2cc(C)n(C)c2C)C1=O	-4.84% (inactive)	
COc1ccc(-c2nn(CCC#N)cc2C(=O)Nc2ccc(C(C)=O)cc2)cc1	-7.02% (inactive)	
COC(=O)C1=C(c2ccc(F)cc2F)C[C@@H]2CC[C@H]1N2C(=O)NC1CC1	6.1% (inactive)	
COc1cccc(N2C(=O)NC(=O)/C(=C\c3ccc([N+](=O)[O-])s3)C2=O)c1		20 µM (active)
CN(C)CCN(CC1CCCN(Cc2ccccc2F)C1)C(=O)Cc1ccc(F)c(F)c1 (stereo not given)	-3.82% (inactive)	
Cc1cc(/C=C2/C(=O)NC(=O)N(Cc3ccco3)C2=O)c(C)n1-c1ccc(C(=O)O)cc1		15.8 µM (active)
Cc1ccnc(-n2c(C)cc(/C=C3\C(=O)NC(=S)N(C)C3=O)c2C)c1	-11.1% (inactive)	
O=C1NC(=O)N(c2ccc(F)cc2)C(=O)/C1=C/c1ccc2c(c1)CCCN2Cc1ccccc1	-2.39% (inactive)	
COC(=O)C1=C(c2ccc(C(C)=O)cc2)C[C@@H]2CC[C@H]1N2C(=O)NCCNC(C)=O	3.36% (inactive)	
CN(C)C(=O)Oc1ccc(NC(=O)N2CCOCC2)cc1	7.02% (inactive)	
COC(=O)C1=C(c2ccc(F)cc2OCc2ccccc2)C[C@@H]2CC[C@H]1N2C(=O)NCc1ccc(OC)c(OC)c1	-18.1% (inactive)	
O=C(OCC1O[C@@H](OC(=O)c2cc(O)c(O)c(O)c2)[C@@H](OC(=O)c2cc(O)c(O)c(O)c2)[C@@H](OC(=O)c2cc(O)c(O)c(O)c2)[C@@H]1OC(=O)c1cc(O)c(O)c(O)c1)c1cc(O)c(O)c(O)c1 (stereo not given in full)		0.178 µM (active)
O=C1NC(=O)N(c2ccccc2)C(=O)/C1=C/c1ccc([N+](=O)[O-])s1		17.8 µM (active)
